Source: the supplement of paper PMC11732987, “Enantioselective OTUD7B fragment discovery through chemoproteomics screening and high-throughput optimisation” (Communications Chemistry, 2025)

What was measured:
Test in all cases: log2 ratio of Biotin-Ahx-Ub-VS probe labelling (fragment/DMSO); higher = less target engagement (more negative = stronger competition), active = hit call of the paper (q ≤ 0.05, log2 ratio ≤ -1)
Details in all cases: compound concentration: 200 uM; treatment time: 3 h
OTUD6B = target: T1, OTUD6B (UniProt Q8N6M0)
T1 sequence (whole entry): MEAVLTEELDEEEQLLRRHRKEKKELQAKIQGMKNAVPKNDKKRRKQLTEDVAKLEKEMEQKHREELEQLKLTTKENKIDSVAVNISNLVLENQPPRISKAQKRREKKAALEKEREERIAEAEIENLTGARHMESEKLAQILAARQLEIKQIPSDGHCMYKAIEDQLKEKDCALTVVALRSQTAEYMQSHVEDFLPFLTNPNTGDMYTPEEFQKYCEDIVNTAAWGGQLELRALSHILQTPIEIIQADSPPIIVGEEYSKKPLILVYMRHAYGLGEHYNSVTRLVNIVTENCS
Procedure, shortened: (§1)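 HEK293T lysate in Tris/CHAPS/IGEPAL buffer with protease inhibitors (495 µg per sample) was given fragment at 200 µM or vehicle for 3 h, in triplicate. It then received Biotin-Ahx-Ub-VS at 0.5 µM final for 1 h. Labelled DUBs were NeutrAvidin-enriched, digested with LysC and trypsin, and run by diaPASEF LC-MS/MS. Values are average log2 fragment/vehicle ratios by unpaired t-test on global-median-normalised Spectronaut quantities of proteins with ≥2 unique peptides.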

OTUD7B = target: T2, OTUD7B (UniProt Q6GQQ9)
T2 sequence (whole entry): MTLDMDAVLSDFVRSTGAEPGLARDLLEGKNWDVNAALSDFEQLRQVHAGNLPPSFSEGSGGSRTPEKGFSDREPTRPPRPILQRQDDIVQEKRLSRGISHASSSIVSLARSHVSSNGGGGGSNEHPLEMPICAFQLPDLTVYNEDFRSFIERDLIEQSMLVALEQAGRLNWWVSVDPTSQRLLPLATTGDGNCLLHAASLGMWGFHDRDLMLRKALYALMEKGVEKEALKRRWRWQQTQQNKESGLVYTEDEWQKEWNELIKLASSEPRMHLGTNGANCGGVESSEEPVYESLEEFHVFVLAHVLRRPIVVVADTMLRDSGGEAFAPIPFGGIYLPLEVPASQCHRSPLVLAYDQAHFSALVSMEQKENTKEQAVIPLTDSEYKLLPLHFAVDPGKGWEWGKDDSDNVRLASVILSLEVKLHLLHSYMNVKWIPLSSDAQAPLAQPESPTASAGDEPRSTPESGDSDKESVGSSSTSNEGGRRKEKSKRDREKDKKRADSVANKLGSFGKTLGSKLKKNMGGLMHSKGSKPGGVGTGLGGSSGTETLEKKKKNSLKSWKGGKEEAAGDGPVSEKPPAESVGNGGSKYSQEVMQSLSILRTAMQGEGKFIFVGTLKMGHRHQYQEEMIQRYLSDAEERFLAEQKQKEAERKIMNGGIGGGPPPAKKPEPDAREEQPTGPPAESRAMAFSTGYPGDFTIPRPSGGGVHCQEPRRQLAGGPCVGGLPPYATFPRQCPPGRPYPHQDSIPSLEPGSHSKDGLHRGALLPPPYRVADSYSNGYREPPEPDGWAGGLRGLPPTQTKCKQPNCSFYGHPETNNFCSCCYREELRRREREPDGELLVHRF
Procedure, shortened: as §1

PRPF8 = PRPF8 (UniProt Q6P2Q9)
Procedure, shortened: as §1

PSMD7 = target: T3, PSMD7 (UniProt P51665)
T3 sequence (whole entry): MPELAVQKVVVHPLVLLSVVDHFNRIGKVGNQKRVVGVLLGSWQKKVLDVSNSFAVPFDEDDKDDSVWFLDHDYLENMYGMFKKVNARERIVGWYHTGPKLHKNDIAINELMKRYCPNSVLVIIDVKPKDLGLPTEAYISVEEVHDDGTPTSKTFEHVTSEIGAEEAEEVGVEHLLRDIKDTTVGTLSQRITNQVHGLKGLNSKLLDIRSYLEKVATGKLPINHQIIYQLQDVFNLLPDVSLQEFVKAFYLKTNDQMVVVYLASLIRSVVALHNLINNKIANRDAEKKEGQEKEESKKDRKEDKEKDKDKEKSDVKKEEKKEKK
Procedure, shortened: as §1

UCHL1 = UCHL1 (UniProt P09936)
Procedure, shortened: as §1

UCHL3 = target: T4, UCHL3 (UniProt P15374)
T4 sequence (whole entry): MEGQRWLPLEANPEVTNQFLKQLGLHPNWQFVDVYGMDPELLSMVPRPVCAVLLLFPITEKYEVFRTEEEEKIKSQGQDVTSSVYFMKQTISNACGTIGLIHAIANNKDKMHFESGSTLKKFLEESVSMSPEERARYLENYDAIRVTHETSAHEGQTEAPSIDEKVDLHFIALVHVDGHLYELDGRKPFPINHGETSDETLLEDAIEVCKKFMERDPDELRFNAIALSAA
Procedure, shortened: as §1

UCHL5 = target: T5, UCHL5 (UniProt Q9Y5K5)
T5 sequence (whole entry): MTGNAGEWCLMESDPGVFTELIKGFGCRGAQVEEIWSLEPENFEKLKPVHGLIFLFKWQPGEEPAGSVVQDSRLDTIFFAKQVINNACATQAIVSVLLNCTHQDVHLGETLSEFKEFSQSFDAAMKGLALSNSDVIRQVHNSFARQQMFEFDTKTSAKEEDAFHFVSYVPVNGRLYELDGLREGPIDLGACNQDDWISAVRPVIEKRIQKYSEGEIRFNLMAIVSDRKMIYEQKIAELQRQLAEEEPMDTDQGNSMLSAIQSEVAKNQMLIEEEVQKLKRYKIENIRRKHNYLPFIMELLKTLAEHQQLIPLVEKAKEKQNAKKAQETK
Procedure, shortened: as §1

USP10 = USP10 (UniProt Q14694)
Procedure, shortened: as §1

USP15 = target: T6, USP15 (UniProt Q9Y4E8)
T6 sequence (whole entry): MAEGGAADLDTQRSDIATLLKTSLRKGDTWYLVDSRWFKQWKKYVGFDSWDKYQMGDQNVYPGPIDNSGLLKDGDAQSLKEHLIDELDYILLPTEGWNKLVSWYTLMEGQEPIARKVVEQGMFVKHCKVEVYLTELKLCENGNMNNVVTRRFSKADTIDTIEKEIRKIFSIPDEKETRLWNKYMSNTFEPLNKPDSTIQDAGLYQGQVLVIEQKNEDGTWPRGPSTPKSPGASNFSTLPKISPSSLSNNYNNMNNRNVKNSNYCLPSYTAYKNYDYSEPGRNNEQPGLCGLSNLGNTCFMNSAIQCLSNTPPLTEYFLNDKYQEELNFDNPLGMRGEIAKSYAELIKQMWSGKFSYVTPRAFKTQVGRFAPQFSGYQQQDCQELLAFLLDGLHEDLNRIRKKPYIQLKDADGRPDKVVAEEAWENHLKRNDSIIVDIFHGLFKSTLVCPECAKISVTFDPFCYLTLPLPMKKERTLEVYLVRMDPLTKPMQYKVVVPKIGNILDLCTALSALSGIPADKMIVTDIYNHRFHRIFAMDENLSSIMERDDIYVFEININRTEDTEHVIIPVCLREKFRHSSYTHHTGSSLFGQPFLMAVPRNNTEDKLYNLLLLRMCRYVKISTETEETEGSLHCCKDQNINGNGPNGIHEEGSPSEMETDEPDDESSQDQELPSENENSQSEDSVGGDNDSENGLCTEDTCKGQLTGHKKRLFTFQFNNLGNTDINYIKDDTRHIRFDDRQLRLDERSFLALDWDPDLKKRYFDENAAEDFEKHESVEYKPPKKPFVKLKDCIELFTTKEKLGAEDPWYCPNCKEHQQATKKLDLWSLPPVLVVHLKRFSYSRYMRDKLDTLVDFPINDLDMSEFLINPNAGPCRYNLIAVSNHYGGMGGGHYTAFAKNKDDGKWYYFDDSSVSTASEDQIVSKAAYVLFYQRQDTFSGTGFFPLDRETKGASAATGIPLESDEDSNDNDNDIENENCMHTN
Procedure, shortened: as §1

USP16 = USP16 (UniProt Q9Y5T5)
Procedure, shortened: as §1

Measured: log2 ratio of Biotin-Ahx-Ub-VS probe labelling

Sequence of USP16 (Q9Y5T5 whole entry, looked up): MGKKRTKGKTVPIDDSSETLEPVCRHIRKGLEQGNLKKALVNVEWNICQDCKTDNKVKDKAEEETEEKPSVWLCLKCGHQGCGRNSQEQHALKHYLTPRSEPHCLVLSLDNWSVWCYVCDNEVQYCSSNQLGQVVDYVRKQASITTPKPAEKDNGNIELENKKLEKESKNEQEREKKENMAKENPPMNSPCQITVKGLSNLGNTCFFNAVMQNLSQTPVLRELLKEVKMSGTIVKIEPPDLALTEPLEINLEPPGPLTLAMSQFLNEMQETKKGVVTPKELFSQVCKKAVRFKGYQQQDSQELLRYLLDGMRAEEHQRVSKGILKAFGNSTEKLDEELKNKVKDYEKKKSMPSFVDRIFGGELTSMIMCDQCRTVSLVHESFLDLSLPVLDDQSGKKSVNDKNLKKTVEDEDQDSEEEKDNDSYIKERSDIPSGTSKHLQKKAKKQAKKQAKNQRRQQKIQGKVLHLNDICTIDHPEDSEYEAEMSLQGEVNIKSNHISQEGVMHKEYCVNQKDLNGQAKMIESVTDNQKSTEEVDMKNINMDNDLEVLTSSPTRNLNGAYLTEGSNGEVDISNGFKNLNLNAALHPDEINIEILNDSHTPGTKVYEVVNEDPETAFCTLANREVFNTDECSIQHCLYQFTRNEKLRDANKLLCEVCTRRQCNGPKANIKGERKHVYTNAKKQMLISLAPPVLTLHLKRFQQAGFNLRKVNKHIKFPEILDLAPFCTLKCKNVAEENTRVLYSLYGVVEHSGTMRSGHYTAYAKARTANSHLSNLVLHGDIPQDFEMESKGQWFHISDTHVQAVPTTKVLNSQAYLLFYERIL
Sequence of UCHL1 (P09936 whole entry, looked up): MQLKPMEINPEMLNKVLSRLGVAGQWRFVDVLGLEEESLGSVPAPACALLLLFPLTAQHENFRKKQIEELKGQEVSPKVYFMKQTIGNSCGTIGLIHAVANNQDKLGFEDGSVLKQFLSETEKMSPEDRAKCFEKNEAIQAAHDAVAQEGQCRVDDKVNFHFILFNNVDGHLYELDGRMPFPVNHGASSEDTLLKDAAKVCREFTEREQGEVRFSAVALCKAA
Sequence of USP10 (Q14694 whole entry): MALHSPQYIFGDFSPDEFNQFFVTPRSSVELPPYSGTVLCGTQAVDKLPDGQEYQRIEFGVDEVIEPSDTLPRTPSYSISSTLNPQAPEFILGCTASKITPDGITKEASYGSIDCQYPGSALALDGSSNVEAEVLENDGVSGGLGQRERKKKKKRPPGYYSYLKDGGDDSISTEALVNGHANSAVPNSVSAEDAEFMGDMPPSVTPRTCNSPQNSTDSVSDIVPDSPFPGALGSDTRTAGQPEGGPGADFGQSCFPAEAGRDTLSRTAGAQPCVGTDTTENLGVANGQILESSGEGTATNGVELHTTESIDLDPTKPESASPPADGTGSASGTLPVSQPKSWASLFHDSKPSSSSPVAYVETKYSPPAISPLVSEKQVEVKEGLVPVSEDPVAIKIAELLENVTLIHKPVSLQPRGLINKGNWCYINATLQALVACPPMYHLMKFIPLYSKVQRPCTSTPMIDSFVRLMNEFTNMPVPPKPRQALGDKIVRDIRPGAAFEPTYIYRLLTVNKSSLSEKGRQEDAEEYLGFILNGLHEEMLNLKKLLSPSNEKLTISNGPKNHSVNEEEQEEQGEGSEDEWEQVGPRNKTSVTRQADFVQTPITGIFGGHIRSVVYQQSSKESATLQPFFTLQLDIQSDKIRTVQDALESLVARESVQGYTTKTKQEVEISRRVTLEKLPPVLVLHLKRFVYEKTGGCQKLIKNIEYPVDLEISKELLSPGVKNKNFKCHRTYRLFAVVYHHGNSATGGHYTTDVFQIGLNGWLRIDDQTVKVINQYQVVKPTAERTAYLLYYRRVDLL

O=C(CCl)N1CCC(c2nc3ccccc3o2)CC1
inactive: OTUD6B -0.508 | OTUD7B -0.632 | PRPF8 -0.0832 | PSMD7 -0.495 | UCHL3 0.054 | UCHL5 -0.349 | USP10 -0.114 | USP15 -0.214 | USP16 0.149
active: UCHL1 -1.65
